We go through 70 compounds from ChEMBL document CHEMBL4513216, “Probing the Open Global Health Chemical Diversity Library for Multistage-Active Starting Points for Next-Generation Antimalarials” (ACS Infect Dis, 2020).

Among all 69,000 compounds or so, about 8,600 (12%) showed an effect of 50% or more. The sample as a whole holds a higher share of strong results than the screen did.

The assay concerns Plasmodium berghei. Kind of assay: Screen against P. berghei liver stage (PbLuc), transformed with Luciferase, at 10uM. In kind it is functional, HepG2. The note with it: tested at 10 uM.
Take `Cc1nc(N2CCC3(CCCN(CCO)C3=O)C2)c2sccc2n1` (stereo not given): the INHIBITION is on record as 40.5%.

On to `Cc1nc(-n2nc(C3CC3)cc2NC(=O)C(C)C)[nH]c(=O)c1C`, for which the INHIBITION worked out at 93.2%.

Take `Cc1ccc(Sc2ccc(CN3CCC4(CCCNC4=O)C3)o2)cc1` (stereo not given): the INHIBITION was determined as 90.8%.

With `CCNc1ncc(C(=O)NCc2ccc3nsnc3c2)cn1`, the INHIBITION is 31.9%.

In the case of `Clc1ccc(C2(CNC3=NCCN3)CC2)cc1`, the INHIBITION amounted to 56.6%.

`Cc1ccc(N2CCCC3(COCCN(c4cnccn4)C3)C2)nn1` (stereo not given): the INHIBITION was found to be -22.1%.

With `Fc1cccc(-c2c[nH]c([C@@H]3COCCN3C3CCOCC3)n2)c1`, the INHIBITION was -24.1%.

For `Cc1cnc(N2C[C@@H]3[C@@H](C2)OCC(=O)N3CC(C)C)nc1`, the INHIBITION is on record as 40.8%.

In the case of `Cc1cnn(CC(C)NCc2cccnc2)c1` (stereo not given), the INHIBITION is -3%.

Consider `CCN1CC2(CCC1=O)CCN(CCOc1ccc(F)cc1)CC2`, for which the INHIBITION is reported as 10.1%.

On to `O=C1CC(c2ccc(O)cc2)c2c(c(C(=O)O)cn2-c2ccccc2)N1` (stereo not given), for which the INHIBITION stood at 25.2%.

Regarding `Cc1ccc(CNCc2ccc(-n3nc(C)cc3C)nc2)cc1`, the INHIBITION was 72.2%.

As for `O=C(c1ccsc1)N1CCOC2(CCN(Cc3cccnc3)CC2)C1`, the INHIBITION was -9.67%.

As for `Cc1noc(C)c1CN(C)CC(=O)N1CCc2sccc2C1`, the INHIBITION turned out to be 14.4%.

Take `COCC1CC2(CCN(c3cccc(C)n3)CC2)CN1C(C)C` (stereo not given): the INHIBITION stood at 29.4%.

Consider `CN(C)S(=O)(=O)N1CCC(c2c(C(N)=O)sc3ccccc23)C1` (stereo not given), for which the INHIBITION turned out to be -11.4%.

`CC(C)CC(NCc1ccsc1)c1ccccn1` (stereo not given): the INHIBITION was 44.6%.

Consider `Cc1ncc(CNCC2CCC(C(N)=O)CC2)n1-c1ccccc1` (stereo not given), for which the INHIBITION was 30.8%.

Take `CN1C(=O)CC(c2cnn(C)c2)C12CCN(C(=O)c1ccncc1)CC2` (stereo not given): the INHIBITION was 42.7%.

Consider `CN(C)C(=O)CN1CCn2cc(Cn3cccn3)nc2C1`, for which the INHIBITION is 38.5%.

In the case of `Cn1cc(CN2CCC[C@]3(C[C@@H](Oc4ccccn4)CO3)C2)cn1`, the INHIBITION came to 15.6%.

For the compound `CNC(=O)c1sc2ccccc2c1C1CCN(c2nc(C)cc(C)n2)C1` (stereo not given), the INHIBITION is reported as 0.696%.

On to `N[C@@H]1CC[C@@H](Nc2nccc(CCC(F)(F)F)n2)C1`, for which the INHIBITION is on record as 7.4%.

With `CCN(CC)C(=O)[C@@H]1C[C@@H](NC(=O)c2cccn2C2CC2)CN1C`, the INHIBITION is on record as 20.5%.

As to `Cc1nc(C2CCCN2C(=O)c2ccc(F)cc2)ncc1C(N)=O` (stereo not given), the INHIBITION came to 55.6%.

For the compound `O=c1[nH]c2cn(-c3ccc(F)cc3)c(=O)n2n1Cc1cccc(Cl)c1`, the INHIBITION is 9.48%.

Turning to `c1ccc(C2CN(C3CC3)CC3(CCN(Cc4cscn4)CC3)C2)cc1` (stereo not given), the INHIBITION is reported as 70.1%.

With `Cc1nc(C)n(CC2CCCN(CC(=O)Nc3nncs3)C2)n1` (stereo not given), the INHIBITION amounted to 12.4%.

Regarding `COc1ccccc1CNC(=O)c1ccccc1-n1cnc(CN)c1`, the INHIBITION turned out to be -1.85%.

In the case of `CC(C)(C)c1n[nH]c(C2CN(C(=O)CCCn3cccn3)CCO2)n1` (stereo not given), the INHIBITION is 17%.

With `CC(C)NC(=O)Cn1cc(OCc2ccc(F)cc2)c(=O)cc1CO`, the INHIBITION amounted to 27.5%.

Regarding `Cn1cc(C2COC3(CCN(C(=O)c4ccsc4)CC3)C2)cn1` (stereo not given), the INHIBITION is on record as 69.5%.

Regarding `Cn1cc(CN2CCc3nc(-c4ccccn4)nc(O)c3C2)cn1`, the INHIBITION turned out to be 52.3%.

As to `Cc1ccc(OCC(=O)N2CCCC(n3nc(C)nc3C)C2)cc1` (stereo not given), the INHIBITION is reported as 25.1%.

Turning to `CCOc1nnc(CN2CCN(CCOC)C(CC)C2)s1` (stereo not given), the INHIBITION is given as 28.6%.

As to `O=S(=O)(c1ccccc1)N1CCC2(CCCN2Cc2ccc(Cl)cc2)C1` (stereo not given), the INHIBITION was determined as 91.7%.

`CN(C)C[C@H]1OC[C@@H]2CCN(S(=O)(=O)c3cccs3)C[C@@H]21`: the INHIBITION is given as 38.7%.

For `Cc1ncnc2c1CCN(C(=O)c1ccncc1)CC2`, the INHIBITION is recorded as 19.5%.

Consider `O=C1NC2(CCN(CCc3ccccc3)CC2)CC1c1ccccc1` (stereo not given), for which the INHIBITION turned out to be 52.6%.

In the case of `NCC1Cc2cc(Cl)cc(-c3cncc(C(=O)N4CCCCC4)n3)c2O1` (stereo not given), the INHIBITION is 24.8%.

Take `COc1cc(C)nc(N2CCN(C(=O)COCC3CC3)CC2)n1`: the INHIBITION is on record as 23.295%.

For `COCC1CN(C(=O)c2cccn2C)Cc2c1cnn2CC1CC1` (stereo not given), the INHIBITION is reported as 31.7%.

On to `Cc1noc(CNC2CCCN(Cc3noc(C4CC4)n3)C2)n1` (stereo not given), for which the INHIBITION worked out at -52.5%.

On to `CCc1nc(CN2CCCC(NCc3cc(C)no3)C2)no1` (stereo not given), for which the INHIBITION is reported as 29.5%.

As to `CCCS(=O)(=O)N1CCN(CCOC)c2nc(C)ccc2C1`, the INHIBITION is 29.8%.

As to `Cc1cccc(NC(=O)c2nn(C3CCS(=O)(=O)C3)c3c2CCCC3)n1` (stereo not given), the INHIBITION is given as 30.8%.

`COc1ccc(CNC(Cc2ccsc2)c2ccc(C)cn2)cc1OC` (stereo not given): the INHIBITION is listed as 44.3%.

Take `CCN(Cc1ccncc1)c1cc(C2CCN2C(C)=O)nc(C)n1` (stereo not given): the INHIBITION amounted to 19.775%.

For `O=C1CC2(CCN(CC3CC3)CC2)CN1Cc1cc(F)cc(F)c1`, the INHIBITION was 69.3%.

Consider `O=C(O)COc1ccc(CN2CCCC(CCc3ccccc3)C2)cc1` (stereo not given), for which the INHIBITION amounted to 28.5%.

Regarding `O=C(Cn1ncc2c(c1=O)CCCC2)Nc1cccc2[nH]ccc12`, the INHIBITION was 30.2%.

In the case of `c1cncc(COCc2n[nH]c3c2CN(Cc2ccco2)C3)c1`, the INHIBITION was determined as 61.9%.

`Cc1nn(CCO)cc1CN1CCC(N2CCC(O)CC2)CC1`: the INHIBITION worked out at 50.5%.

With `Cc1cc(C(=O)N2CCC[C@]3(C[C@H](OCC4CC4)CO3)C2)no1`, the INHIBITION amounted to 17.1%.

Consider `CCn1nc2c(cc1=O)CN(Cc1nc(C)c3ccccc3n1)CC2`, for which the INHIBITION is recorded as -3.72%.

`Cc1nc(N2CCCC2)nc2c1CCN(C(=O)CC1CCCC1)CC2`: the INHIBITION is recorded as -10.3%.

With `CNC(=O)N1CCCCC1CCNS(C)(=O)=O` (stereo not given), the INHIBITION was determined as -2.48%.

Consider `O=C(NC[C@H]1OC[C@@H](NCc2ccccc2)[C@@H]1O)Nc1ccccc1`, for which the INHIBITION is recorded as 17.7%.

`CCc1nnsc1C(=O)N1CCCC1c1c(C)nn(C)c1OC` (stereo not given): the INHIBITION is recorded as -25.8%.

Take `CC(C)c1cc(NC(=O)CNC2CCc3ncnn3C2)on1` (stereo not given): the INHIBITION stood at 65.3%.

With `Cc1noc(C)c1CN1C[C@H](OCC(=O)N(C)C)[C@H]2COC[C@H]21`, the INHIBITION was determined as 15.3%.

On to `Cc1cnn(CCNCC(=O)NCCOc2ccc(F)cc2)c1`, for which the INHIBITION was found to be 45.7%.

Consider `CN(C)CCN(C)C(=O)NC1CCC(Oc2ccccc2C#N)CC1` (stereo not given), for which the INHIBITION was 34%.

Regarding `CCS(=O)(=O)N1CCc2ccc(NC(=O)NCc3ccccc3)cc21`, the INHIBITION is recorded as -23.5%.

On to `COc1ccc(CN2CCn3c(C(=O)N(C)C)cnc3C2)cc1`, for which the INHIBITION came out at 26.4%.

For the compound `Cc1cc(CNC(=O)CCCN2CCCCC2)n(C)n1`, the INHIBITION is reported as 73.6%.

`CN1CC(=O)N(c2ccsc2)CC12CCN(Cc1cnn(C)c1)C2` (stereo not given): the INHIBITION came to -13%.

For the compound `CC(C)n1nc2c(cc1=O)CN(CCOc1ccc(C#N)cc1)CC2`, the INHIBITION is -7.94%.

For `NC(=O)c1ccc(N2CCCCC2)c(NC(=O)c2ccc(Br)cc2)c1`, the INHIBITION stood at 39.5%.

As to `Cc1occc1CNC(=O)N1CCC(Cc2cnn(C)c2)C1` (stereo not given), the INHIBITION was -24.15%.
